TDP1 cell noCPT = qHTS for Inhibitors of human tyrosyl-DNA phosphodiesterase 1 (TDP1): qHTS in cells in absence of CPT; Potency, µM (titrated, usually from 46.2 µM), usual class: inhibitors; 15% of 420,000 active; DT40 Tdp1-/- hTDP1 cells, no CPT, ATP luminescence, 48 h; note: nearly all actives have a fitted effect of over 55% in size
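Stably hTDP1-transfected Tdp1-null chicken DT40 cells were treated with library compounds minus camptothecin and grown for at least 48 hr at 37 °C, after which cellular ATP was quantified by luminescence.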
HT1080 IDH1KD tx = qHTS for induction of synthetic lethality in tumor cells producing 2HG: qHTS for the HT-1080-IDH1KD cell line. 2% of 360,000 active. Potency, µM (doses to about 46.1 µM), hits mostly cytotoxic. HT-1080 IDH1 knockdown viability, ATP luminescence, 48 h
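IDH1KD HT-1080 cells, 750/well, RPMI + 5% FBS; compound pinned after 2 h settling; 48 h, 37 °C; CellTiter-Glo luminescence; % activity normalised to DMSO and no-cell wells; curves fitted, classed by r2 and efficacy.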
ELG1 repair inh = qHTS screen for small molecules that inhibit ELG1-dependent DNA repair in human embryonic kidney (HEK293T) cells expressing luciferase-tagged ELG1. HEK293T ELG1-luciferase reporter, luminescence, 16 h; DNA damage induced by 5-fluorouridine. Potency, µM (highest dose often 46.1 µM), hits mostly inhibitors. 2.3% of 330,000 active. AID 504467, 2011; note: nearly all actives have a fitted effect of over 55% in size
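Luminescence from the luciferase reporter, measured 30 min after ONE-Glo reagent at room temperature, was the read-out. Beforehand, 2,000 cells per well were exposed for 16 hr at 37 °C to 5-fluorouridine together with compound or vehicle.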
HT1080-NT tox = qHTS for induction of synthetic lethality in tumor cells producing 2HG: qHTS for the HT-1080-NT fibrosarcoma cell line; HT-1080-NT fibrosarcoma viability, CellTiter-Glo ATP luminescence, 48 h; 1.6% of 360,000 active; AID 686970, 2013; Potency, µM (highest dose often 46.1 µM), actives largely listed as cytotoxic;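 note: NT is the 2HG producing partner of a matched IDH1 knockdown line; nearly all actives have a fitted effect of over 55% in size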
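Fibrosarcoma NT cells, 750 per well in 5% FBS RPMI, were exposed to compound for 48 hours. Viability: CellTiter-Glo luminescence.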
IL-1B inflam inh = qHTS for Inhibitors of Inflammasome Signaling: IL-1-beta AlphaLISA Primary Screen | 4.7% of 360,000 active | THP-1 LPS/ATP IL-1B secretion, AlphaLISA, 16 h; active compounds read low | activity change, % at 57.5 µM; in the data active = activity change below about -50%; inconclusive = mostly about -30% to -49%
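Secreted IL-1B measured by AlphaLISA bead assay after 16 h compound exposure of THP-1 cells; compounds (final up to 57.5 uM) added 1 h before LPS (250 ng/mL) and ATP (1.25 mM) stimulation; lower signal means less secretion.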
TDP1 cell CPT = qHTS for Inhibitors of human tyrosyl-DNA phosphodiesterase 1 (TDP1): qHTS in cells in presence of CPT; chicken DT40 Tdp1-/-;hTDP1 cells + 20 nM CPT, ATP luminescence, 48 h; Potency, µM (doses to about 46.2 µM), usual class: inhibitors; 12% of 420,000 active; AID 686979, 2013; note: nearly all actives have a fitted effect of over 55% in size
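Chicken DT40 Tdp1-/- cells stably complemented with human TDP1 were seeded at 400 cells/well in medium containing 20 nM camptothecin, exposed to pin-transferred compounds, and grown at 37 °C for at least 48 hr. Viability was read as ATP luminescence.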
Each line names hits and unclear results; the compound was inactive in the other large screens; ! = not active in a repeat. A selection: hits, their analogues and other compounds. The true share with any hit is near 19%. Unless noted, calls come from the whole dose curve; as a rule, active = well fitted curve in the direction sought with a large enough effect; inconclusive = small, poorly fitted or top-dose-only effect, or another doubt; inactive = no such curve, though single readings can be large; an effect the other way counts as inactive or inconclusive.

N#CC1=C(N)NC(SCC(=O)Nc2ccc(Br)cc2)=C(C#N)C12CCCCC2	TDP1 cell noCPT inconclusive, HT1080 IDH1KD tx inconclusive, ELG1 repair inh 23µM, HT1080-NT tox inconclusive, IL-1B inflam inh inconclusive, TDP1 cell CPT 26µM
CC(C)c1onc(C(=O)NC2CCCCC2)c1[N+](=O)[O-]	TDP1 cell noCPT 21µM, HT1080 IDH1KD tx inconclusive, TDP1 cell CPT 21µM
COc1ccc(Cn2c(CO)cnc2SCc2ccc(F)cc2)cc1	TDP1 cell noCPT 18.4µM, TDP1 cell CPT inconclusive (no result: HT1080 IDH1KD tx, ELG1 repair inh, HT1080-NT tox, IL-1B inflam inh)
Cc1ccc(C)c2[nH]c(=O)c(CCNC(=O)c3ccc(S(=O)(=O)N4CCCC4)cc3)cc12	TDP1 cell noCPT inconclusive, ELG1 repair inh inconclusive, IL-1B inflam inh inconclusive, TDP1 cell CPT inconclusive
Cc1cc(C)nc(NC(=O)c2c(-c3ccccc3Cl)noc2C)c1	TDP1 cell noCPT 20.6µM, ELG1 repair inh inconclusive, TDP1 cell CPT inconclusive
Nc1ccc2c(c1)N1CCN=C1S2	none
O=c1c2c(O)cc(O)cc2oc2ccc(O)c(O[C@@H]3O[C@H](CO)[C@@H](O)[C@H](O)[C@H]3O[C@H]3O[C@H](CO)[C@@H](O)[C@H](O)[C@H]3O)c12	none
COC(=O)C1=C(C)NC(C)=C(C(=O)OC(C)(C)CN(C)CCC(c2ccccc2)c2ccccc2)C1c1cccc([N+](=O)[O-])c1 (stereo unspecified)	TDP1 cell noCPT 8.41µM, TDP1 cell CPT 8.41µM (no result: HT1080 IDH1KD tx, ELG1 repair inh, HT1080-NT tox, IL-1B inflam inh)
N[C@H](CC(=O)O)C(=O)O	TDP1 cell noCPT inconclusive (no result: HT1080 IDH1KD tx, ELG1 repair inh, HT1080-NT tox, IL-1B inflam inh)
Clc1ccc(OCCCN2CCCCC2)c(Br)c1	TDP1 cell noCPT inconclusive, ELG1 repair inh inconclusive, TDP1 cell CPT inconclusive
COC(=O)C1CCN(Cc2ccc3c(c2)CN(C(=O)c2cc4cc(F)ccc4[nH]2)CCO3)CC1	TDP1 cell noCPT 15µM (no result: HT1080 IDH1KD tx, ELG1 repair inh, HT1080-NT tox, IL-1B inflam inh)
O=C(c1ccc(F)cc1)C1CCN(CCn2c(=O)[nH]c3ccccc3c2=O)CC1	TDP1 cell noCPT inconclusive, ELG1 repair inh inconclusive, HT1080-NT tox inconclusive, TDP1 cell CPT 7.3µM!
CCOC(=O)C1=C(C)NC(C)=C(C(=O)OCC)C1c1ccc(Br)o1	TDP1 cell noCPT 23µM, ELG1 repair inh inconclusive, IL-1B inflam inh -72, TDP1 cell CPT 9.2µM
O=C(c1ccc2ncsc2c1)N1CCN(c2nc3ccccc3s2)CC1	TDP1 cell noCPT 15µM, ELG1 repair inh inconclusive, HT1080-NT tox inconclusive, TDP1 cell CPT inconclusive
Cc1ccc(S(=O)(=O)Nc2cccc(C(=O)NCCN3CCOCC3)c2)cc1F	none
CN(C)c1ccc(CNC(=O)C2COc3ccccc3C2)cc1 (stereo unspecified)	none (no result: HT1080 IDH1KD tx, ELG1 repair inh, HT1080-NT tox, IL-1B inflam inh)
C[C@@H]1CN(Cc2ccc3c(c2)CN(Cc2cccc4cccnc24)CCO3)C[C@H](C)O1	TDP1 cell noCPT inconclusive (no result: HT1080 IDH1KD tx, ELG1 repair inh, HT1080-NT tox, IL-1B inflam inh)
CCOC(=O)c1ccc(NC(=O)c2nc[nH]c2C(=O)NCCCNC(=O)c2[nH]cnc2C(=O)Nc2ccc(C(=O)OCC)cc2)cc1	ELG1 repair inh inconclusive
Cn1nnc2c(N3CCCCC3)ncnc21	TDP1 cell noCPT inconclusive, TDP1 cell CPT inconclusive (no result: ELG1 repair inh, IL-1B inflam inh)
CC(=O)OC1(C)C=Cc2ccccc2C1=NS(=O)(=O)c1ccccc1 (stereo unspecified)	TDP1 cell noCPT 23µM, TDP1 cell CPT inconclusive (no result: ELG1 repair inh)

High-throughput results (PubChem BioAssay)
